Screen size: about 290,000 compounds; about 3,000 (1%) were called active. No stated cut-off is given here; in the data, active means inhibition mostly above about 36% (no sharp cut-off); inactive means mostly below about 34%. The entries come from a sample that favours actives as a whole.

As usually defined, the inhibition is the change of the read-out against control, counted positive when it falls.

This assay is described as follows: inhibition of NOD1-driven NF-kB reporter – cell-based, luminescence, uHTS, primary screen (AID 1578).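 Further: HEK-293T reporter cells stimulated with the NOD1 agonist gamma-tri-DAP.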 As to conditions: NOD1-driven NF-kB luciferase reporter cells, at 4 µM, hits give high values. On the technique in general: Reporter assays use an easily measured gene product as a stand-in for the process of interest.
On to `CCOc1ccc(CCNC(=O)COC(=O)C2CCN(S(=O)(=O)c3ccc(C)c(C)c3)CC2)cc1OCC`, for which the inhibition is -4.1% (inactive). With `CCCNC(=O)CN1C(=O)COc2ccc(S(=O)(=O)N3CCCCCC3)cc21`, the inhibition was -13.3% (inactive). In the case of `O=C(/C=C/Nc1ccc(Br)cc1F)c1ccccc1` it was 27.6% (inactive); in that of `Cc1c(CCO)c(=O)n2c([nH]c3ccccc32)c1C#N`, 1.6% (inactive); in that of `Cc1ccccc1CN1CCN(CC(=O)NCc2ccco2)C1=O`, -14.9% (inactive). Consider `Cc1nc(SCC(=O)N2CCCCC2)c2c(C)c(C)sc2n1`, for which the inhibition was -15.5% (inactive). The same measure for `COc1ccc(OC)c2c(C)cc(N3CCN(C(=O)c4ccc(C)cc4)CC3)nc12`: -12.9% (inactive); for `O=C(Nc1ccc(Cl)c(Cl)c1)Nc1nnc(CSc2ccccc2)s1`: 74.5% (active); for `Cc1cccc(NC(=S)NCCC(c2ccccc2)c2ccccc2)c1`: 7.2% (inactive). With `CCOC(=O)/C(=C\c1ccccc1)C(=O)c1cc(C(C)=O)c(Nc2ccccc2)s1`, the inhibition was 57.5% (inactive). For the compound `CC/C(=N\NC(=O)c1ccc(Br)cc1)c1ccccc1`, the inhibition was -30.9% (inactive). In the case of `C/C(=N\NC(N)=O)c1cccc(Cl)c1` it was 29% (inactive). In the case of `O=C(c1ccc(F)cc1)C(CN1CCOCC1)c1ccccc1` (configuration not stated) it was 67.3% (active); in that of `CCc1ccc(NC(=O)CSc2nnc(-c3n[nH]c4ccccc34)n2-c2ccccc2)cc1`, 6% (inactive); in that of `Cc1nnc(Nc2ccc(Cl)cc2)n(N)c1=O`, -7% (inactive). The same measure for `COc1ccc(OCc2cc(C(=O)N(C)Cc3nnc(C)o3)no2)c(Cl)c1`: -5.8% (inactive); for `CC(=O)OC1CCC(OC(C)=O)c2c1n([O-])c(C)c(C)[n+]2=O` (configuration not stated): 79.5% (active).

`CC1=C(C(=O)OCc2ccccc2)C(c2ccccc2OC(F)F)NC(=O)N1` (configuration not stated): the inhibition was 11.1% (inactive).

Take `COc1ccc(Cn2cc3c(-c4ccc(F)cc4)nnc-3c3cc(OC)c(OC)cc32)cc1`: the inhibition was 10.1% (inactive).

With `Cc1ccc(-n2c(C)cc(C3=NNC(=NC4CC4)SC3)c2C)cc1C`, the inhibition is -21.7% (inactive).

In the case of `COc1ccc(/C=N/NC(N)=S)cc1`, the inhibition was -8.2% (inactive). In the case of `CCCC(O)(CCC)C(=O)NN(C(=O)CCl)c1ccccc1` it was -30.8% (inactive); in that of `CCOC(=O)c1sc2ccccc2c1OC(=O)c1ccccc1OC`, 46.4% (inactive). The same measure for `COCCCN=C1NN=C(c2cc(C)n(Cc3ccccc3Cl)c2C)CS1`: -46.7% (inactive). As to `Cc1cc(C(=O)Nc2nnc(C(F)(F)F)s2)cs1`, the inhibition was -7.7% (inactive).

As to `O=C(COC(=O)CCC(=O)c1ccc(F)cc1)Nc1ccc(N2CCOCC2)cc1`, the inhibition is -6.3% (inactive). Turning to `CN1C(=O)c2cccc(NC(=O)C3CCCCC3)c2C1=O`, the inhibition is -4% (inactive).

Turning to `O=C(Nc1ccccn1)c1ccc(Br)c(S(=O)(=O)N2CCCC2)c1`, the inhibition is -39% (inactive).

`O=C(CCN1C(=O)/C(=C/c2ccc3c(c2)OCO3)SC1=S)Nc1ccccc1`: the inhibition is -5.3% (inactive). In the case of `N#C/C(=C(/O)c1ccc([N+](=O)[O-])cc1)c1nc2ccccc2[nH]1` it was 3.7% (inactive); in that of `CCN1C=C(Cc2ccc(F)cc2)C2=C(C1)C(c1ccc(F)cc1)C(C#N)=C(N)O2` (configuration not stated), 21.1% (inactive); in that of `C=CCn1c(NC(=O)c2ccccc2Cl)c(C#N)c2nc3ccccc3nc21`, 28.8% (inactive). In the case of `CCn1c(=O)c([N+](=O)[O-])c(Cl)c2ccccc21` it was 61.2% (active); in that of `CC1CC(C)CN(c2ncnc3c2cnn3-c2ccc(Cl)cc2)C1` (configuration not stated), 1.3% (inactive); in that of `CNC(=O)c1ccc(-c2ccccc2)s1`, -12.7% (inactive). The same measure for `COc1ccc(C(C(=O)NC2CCCCC2)N(C(=O)c2ccco2)c2ccccc2C(C)=O)cc1OC` (configuration not stated): -17.6% (inactive); for `C#CCNC(=O)/C=C/c1ccc(C)cc1`: -42.9% (inactive); for `O=C(Cn1ncc2c([nH]c3ccccc32)c1=O)Nc1cccnc1`: 55.7% (active). For `Cc1ccc(C(=O)N2CCc3ccccc32)o1`, the inhibition is -15.8% (inactive). The same measure for `CN(C)C(=O)c1cc(C(=O)c2ccc(C(F)(F)F)cc2F)c[nH]1`: 21.8% (inactive). The same measure for `O=C(Cc1ccc(Br)cc1)OCC(=O)N1CCc2ccccc2C1`: -12.8% (inactive); for `CCOc1ncccc1C(=O)N1CCN(C(c2ccccc2)c2ccccc2)CC1`: -13% (inactive); for `CC1=NN(c2ccccc2)C(=O)C1=C(C)C`: -15.5% (inactive). As to `Cn1c(=O)c2[nH]c(COc3ccc(C(C)(C)C)cc3)nc2n(C)c1=O`, the inhibition was 34.1% (active). The same measure for `CSc1ccccc1NC(=O)c1ccc(CN2CCOCC2)cc1`: -18.3% (inactive). On to `COc1ccc(-c2ccc3ccccc3n2)cc1`, for which the inhibition was -47% (inactive). The same measure for `CCCCNC(=O)NCc1cnn(C)c1C`: -24.6% (inactive); for `Cc1cc(C)n(Cc2ccc(Cl)c(Cl)c2)c(=O)c1S(=O)(=O)c1ccccc1`: 5.3% (inactive). The same measure for `O=C(NCCCN1CCCC1=O)[C@H](CSCc1ccccc1)N1Cc2ccccc2C1=O`: 1.9% (inactive).

As to `CN(C)CCCn1c(N)c(C#N)c2nc3ccccc3nc21`, the inhibition is 5.6% (inactive). Consider `CCOC(=O)c1ccccc1NC(=O)c1cn(-c2ccc(C)c(C)c2)c(=O)c2ccccc12`, for which the inhibition is 48% (inactive). The same measure for `CN(CCC#N)C(=O)COC(=O)c1ccccc1C(=O)c1ccc(Cl)c([N+](=O)[O-])c1`: 55.1% (active). In the case of `CCOC(=O)c1ccc(N=c2ssnc2Cl)cc1` it was -21.1% (inactive); in that of `COc1ccc2cc(C#N)c(N3CCOCC3)nc2c1`, 2.7% (inactive).

For the compound `CC1OC2(C)OC(=N)C1(C#N)C(C#N)(C#N)C2c1ccccc1` (configuration not stated), the inhibition is -6.3% (inactive). In the case of `COc1ccc(C2C(C(=O)N3CCC(C)CC3)c3ccccc3C(=O)N2C)cc1` (configuration not stated) it was -14.1% (inactive); in that of `C=CCSC1=C(C#N)C(c2ccccc2Cl)C(C(=O)c2cccs2)C(O)(C(F)(F)F)N1` (configuration not stated), 63.3% (inactive); in that of `CCc1ccc(-c2csc(NC(=O)C3=NN(c4ccccc4)C(=O)CC3)n2)cc1`, 51.4% (inactive). The same measure for `COc1cccc(/C=N/Nc2ncccc2[N+](=O)[O-])c1OC`: 39.6% (active).

With `CC(C)(C)NC(=O)C1CCN(S(=O)(=O)c2cccc(C(F)(F)F)c2)CC1`, the inhibition is -13.7% (inactive). In the case of `CCn1ccnc1[C@@H]1C[C@H]2CN(c3ccccc3OC)C(=O)[C@]23CCCN13` it was -22.3% (inactive); in that of `O=C(Cc1ccc(F)cc1)OCN1C(=O)c2ccccc2C1=O`, 49.7% (active).

(Values after PubChem BioAssay AID1578 (Sanford-Burnham Center for Chemical Genomics, 2009).)
